Source: PubChem BioAssay (Tox21)
“And” between values parts separate entries of the source, which are not always exact repeats. Identical values can stand only once. Values without a mark were called inactive. Inconclusive results are not listed. Entries that show only a call come without a potency. The source made the active and inactive calls. Unless noted, the call rests on the fitted dose curve; in most records, active means well fitted curve in the direction sought with a large enough effect in the repeat runs; inconclusive means weak or mixed curves; inactive means no such curve, though single readings can be large; an effect the other way counts as inactive or inconclusive.

Tests used:
[1] = Caspase-3/7 induction in HepG2 cells by small molecules, qHTS assay (AID 1346978); further: nearly all actives have a fitted effect of over 15% in size; further: potency means the concentration at half of the fitted maximal effect
How it was run: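 Wild-type HepG2 cells, 2,000/well, settled 5 hr at 37 C and 5% CO2, then compound-treated for 17 hr; caspase-3/7 activity read by luminescent Caspase-Glo 3/7 after 30 min at room temperature.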

[2] = Caspase-3/7 induction in CHO-K1 cells by small molecules, qHTS cell viability counter screen (AID 1346979); further: nearly all actives have a fitted effect of over 35% in size; further: potency means the concentration at half of the fitted maximal effect
How it was run: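 Cytotoxicity counter screen: CellTiter-Fluor added to compound-treated wild-type CHO-K1 cells at 16 h (37C, 5% CO2), fluorescence measured 1 h later; same wells as caspase-3/7 measurement.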

[3] = molecular target: Nuclear receptor subfamily 1 group I member 2 (Homo sapiens) (UniProt O75469); experiment: Human pregnane X receptor (PXR) small molecule agonists, qHTS assay (AID 1346982); further: nearly all actives have a fitted effect of over 35% in size; further: potency means the concentration at half of the fitted maximal effect
Sequence of Nuclear receptor subfamily 1 group I member 2 (Homo sapiens) (O75469 whole entry, looked up): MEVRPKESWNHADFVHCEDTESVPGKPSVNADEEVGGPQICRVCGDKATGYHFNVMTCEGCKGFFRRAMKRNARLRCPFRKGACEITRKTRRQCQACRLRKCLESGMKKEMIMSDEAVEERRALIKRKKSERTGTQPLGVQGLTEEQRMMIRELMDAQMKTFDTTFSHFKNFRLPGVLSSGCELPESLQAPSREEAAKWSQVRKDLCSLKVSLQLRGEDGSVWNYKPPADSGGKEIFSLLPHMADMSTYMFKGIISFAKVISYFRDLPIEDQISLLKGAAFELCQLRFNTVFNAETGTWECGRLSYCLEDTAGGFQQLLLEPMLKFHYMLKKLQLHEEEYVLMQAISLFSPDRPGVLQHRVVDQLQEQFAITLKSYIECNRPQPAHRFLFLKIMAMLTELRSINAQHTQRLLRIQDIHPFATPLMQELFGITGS
How it was run: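 PXR-Luc HepG2 cells (CYP3A4 promoter-driven luciferase) were seeded in medium with 5% charcoal-stripped FBS, left 5 hr at 37 C, then exposed to compounds in DMSO for 24 hr. Luminescence was read after ONE-Glo addition.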

[4] = molecular target: Acetylcholinesterase (Homo sapiens) (UniProt P22303); experiment: Acetylcholinesterase (AChE) small molecule antagonists: colormetric cell-based qHTS assay (AID 1347395; calls by dose curve; further: nearly all actives have a fitted effect of over 30% in size; further: potency means the concentration at half of the fitted maximal effect)
Sequence of Acetylcholinesterase (Homo sapiens) (P22303 whole entry, looked up): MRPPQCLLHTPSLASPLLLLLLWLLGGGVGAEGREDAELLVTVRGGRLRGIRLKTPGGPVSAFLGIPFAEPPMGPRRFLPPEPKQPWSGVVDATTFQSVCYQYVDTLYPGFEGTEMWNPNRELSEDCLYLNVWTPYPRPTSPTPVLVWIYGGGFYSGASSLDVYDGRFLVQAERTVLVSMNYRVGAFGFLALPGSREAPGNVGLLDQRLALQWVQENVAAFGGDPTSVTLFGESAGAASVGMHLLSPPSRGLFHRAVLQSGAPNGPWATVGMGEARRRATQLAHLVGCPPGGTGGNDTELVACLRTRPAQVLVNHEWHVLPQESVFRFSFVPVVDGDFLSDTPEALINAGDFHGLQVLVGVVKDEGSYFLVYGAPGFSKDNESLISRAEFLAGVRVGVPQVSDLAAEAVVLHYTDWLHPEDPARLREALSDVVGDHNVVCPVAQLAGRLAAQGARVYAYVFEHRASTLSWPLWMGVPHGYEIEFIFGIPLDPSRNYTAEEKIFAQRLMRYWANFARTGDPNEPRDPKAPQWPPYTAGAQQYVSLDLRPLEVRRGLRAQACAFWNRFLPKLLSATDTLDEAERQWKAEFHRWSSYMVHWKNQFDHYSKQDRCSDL
How it was run: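 Colorimetric readout: DTNB quantifies thiocholine from acetylthiocholine hydrolysed by endogenous AChE of SH-SY5Y cells (2,000/well, plated overnight). Compound pretreatment 30 min, substrate incubation 90 min, both 37 C.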

[5] = molecular target: Acetylcholinesterase (Homo sapiens) (UniProt P22303); experiment: Acetylcholinesterase (AChE) small molecule antagonists: enzyme-based qHTS assay (AID 1347397; calls by dose curve; further: nearly all actives have a fitted effect of over 55% in size; further: potency means the concentration at half of the fitted maximal effect); settings: Potency: AChE enzyme activity inhibition
How it was run: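 Recombinant human AChE (50 mU/mL) preincubated with compound 30 min at room temperature; acetylthiocholine plus DTNB then added, and thiocholine formation read colorimetrically after 10 min at room temperature. DMSO served as vehicle control.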

[6] = molecular target: Acetylcholinesterase (Homo sapiens) (UniProt P22303); experiment: Acetylcholinesterase (AChE) small molecule antagonists: fluorescence cell-based qHTS assay (AID 1347398; calls by dose curve; further: nearly all actives have a fitted effect of over 50% in size; further: potency means the concentration at half of the fitted maximal effect); settings: Potency: AChE activity
How it was run: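 SH-SY5Y cells (2000/well), attached overnight, incubated with compound 30 min at 37 C. Acetylthiocholine plus Thiolite Green then added for 40 min at room temperature. Thiocholine fluorescence (Ex/Em 490/520 nm) reports cellular AChE activity.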

[7] = molecular target: Acetylcholinesterase (Homo sapiens) (UniProt P22303); experiment: Acetylcholinesterase (AChE) small molecule antagonists: enzyme-based qHTS assay with human liver microsomes (AID 1347399; calls by dose curve; further: nearly all actives have a fitted effect of over 60% in size; further: potency means the concentration at half of the fitted maximal effect); settings: Potency: qHTS inhibition
How it was run: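 Recombinant human AChE (50 mU/mL in the enzyme mix) and human liver microsomes (0.25 mg/mL final) were preincubated with compound and NADPH (0.25 mg/mL final) for 30 min at 37 C. Acetylthiocholine/DTNB was then added; thiocholine was read colorimetrically after 10 min at room temperature.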

[8] = molecular target: Cytochrome P450 2C19 (Homo sapiens) (UniProt P33261); experiment: Cytochrome P450 Family 2 Subfamily C Member 19 (CYP2C19) small molecule antagonists: luciferase reporter qHTS assay (AID 1671197); further: nearly all actives have a fitted effect of over 65% in size; further: potency means the concentration at half of the fitted maximal effect
Sequence of Cytochrome P450 2C19 (Homo sapiens) (P33261 whole entry, looked up): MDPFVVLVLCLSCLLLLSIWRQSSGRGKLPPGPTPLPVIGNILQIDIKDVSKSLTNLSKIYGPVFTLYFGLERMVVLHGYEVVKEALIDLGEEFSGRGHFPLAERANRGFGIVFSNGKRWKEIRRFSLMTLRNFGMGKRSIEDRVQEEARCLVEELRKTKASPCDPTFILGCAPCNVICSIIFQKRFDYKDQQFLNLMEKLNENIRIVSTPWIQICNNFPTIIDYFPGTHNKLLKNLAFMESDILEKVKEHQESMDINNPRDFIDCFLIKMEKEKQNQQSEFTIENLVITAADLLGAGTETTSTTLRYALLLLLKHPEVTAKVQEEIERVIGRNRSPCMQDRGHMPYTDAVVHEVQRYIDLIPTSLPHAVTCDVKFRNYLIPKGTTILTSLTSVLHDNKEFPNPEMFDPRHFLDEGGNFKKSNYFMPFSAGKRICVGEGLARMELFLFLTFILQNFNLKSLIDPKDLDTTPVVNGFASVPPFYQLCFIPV
How it was run: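 Enzyme-substrate mix with proluciferin substrate (P450-Glo CYP2C19 system) preincubated with compounds 10 min at room temperature; NADPH regeneration solution added, 37C for 1 h; detection reagent stops reaction, luminescence read after 20 min. Ketoconazole positive control.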

[9] = molecular target: Cytochrome P450 2C9 (Homo sapiens) (UniProt P11712); experiment: Cytochrome P450 Family 2 Subfamily C Member 9 (CYP2C9) small molecule antagonists: luciferase reporter qHTS assay (AID 1671198); further: nearly all actives have a fitted effect of over 50% in size; further: potency means the concentration at half of the fitted maximal effect
Sequence of Cytochrome P450 2C9 (Homo sapiens) (P11712 whole entry, looked up): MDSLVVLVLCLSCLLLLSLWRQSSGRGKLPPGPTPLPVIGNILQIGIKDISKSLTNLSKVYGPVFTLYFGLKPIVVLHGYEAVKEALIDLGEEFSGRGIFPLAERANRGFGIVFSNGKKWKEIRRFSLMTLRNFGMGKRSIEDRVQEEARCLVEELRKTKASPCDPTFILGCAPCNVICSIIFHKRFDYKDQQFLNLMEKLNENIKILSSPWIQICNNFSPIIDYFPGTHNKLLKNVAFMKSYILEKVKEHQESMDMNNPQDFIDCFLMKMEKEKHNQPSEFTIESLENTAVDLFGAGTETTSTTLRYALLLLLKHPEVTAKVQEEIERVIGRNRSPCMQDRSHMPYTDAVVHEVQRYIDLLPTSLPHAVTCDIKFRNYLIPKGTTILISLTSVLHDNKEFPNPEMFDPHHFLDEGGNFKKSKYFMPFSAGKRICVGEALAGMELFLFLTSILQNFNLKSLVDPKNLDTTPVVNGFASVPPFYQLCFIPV
How it was run: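 P450-Glo proluciferin substrate with CYP2C9 enzyme; 10 min RT preincubation, then NADPH regeneration 1 h at 37C; luciferin detection reagent 20 min RT, luminescence in relative luminescence units.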

[10] = molecular target: Cytochrome P450 1A2 (Homo sapiens) (UniProt P05177); experiment: Cytochrome P450 Family 1 Subfamily A Member 2 (CYP1A2) small molecule antagonists: luciferase reporter qHTS assay (AID 1671199); further: nearly all actives have a fitted effect of over 50% in size; further: potency means the concentration at half of the fitted maximal effect
Sequence of Cytochrome P450 1A2 (Homo sapiens) (P05177 whole entry, looked up): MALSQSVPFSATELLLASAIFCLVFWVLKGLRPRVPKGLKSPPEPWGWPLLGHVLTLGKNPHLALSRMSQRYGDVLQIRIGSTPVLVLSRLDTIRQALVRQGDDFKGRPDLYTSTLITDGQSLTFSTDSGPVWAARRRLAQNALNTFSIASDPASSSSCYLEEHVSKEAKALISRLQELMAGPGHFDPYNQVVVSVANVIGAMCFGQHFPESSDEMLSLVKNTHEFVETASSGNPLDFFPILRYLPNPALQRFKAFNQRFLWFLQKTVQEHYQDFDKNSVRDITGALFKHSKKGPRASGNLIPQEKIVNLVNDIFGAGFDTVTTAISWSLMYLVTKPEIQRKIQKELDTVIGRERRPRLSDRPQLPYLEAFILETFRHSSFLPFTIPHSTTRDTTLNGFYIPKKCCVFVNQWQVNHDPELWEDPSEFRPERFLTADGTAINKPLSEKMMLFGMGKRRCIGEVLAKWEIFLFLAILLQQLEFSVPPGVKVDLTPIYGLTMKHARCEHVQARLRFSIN
How it was run: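 Human CYP1A2 activity measured with a P450-Glo proluciferin substrate; compounds in DMSO preincubated 10 min at room temperature with enzyme-substrate mix, then NADPH regeneration system added for 1 h. Luciferin detection reagent, 20 min, luminescence read.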

[11] = molecular target: Voltage-gated inwardly rectifying potassium channel KCNH2 (Homo sapiens) (UniProt Q12809); experiment: Human Ether-a-go-go-Related Gene (hERG) channel small molecule antagonists: fluorescence cell-based qHTS assay (AID 1671200); further: nearly all actives have a fitted effect of over 50% in size; further: potency means the concentration at half of the fitted maximal effect
Sequence of Voltage-gated inwardly rectifying potassium channel KCNH2 (Homo sapiens) (Q12809 whole entry, looked up): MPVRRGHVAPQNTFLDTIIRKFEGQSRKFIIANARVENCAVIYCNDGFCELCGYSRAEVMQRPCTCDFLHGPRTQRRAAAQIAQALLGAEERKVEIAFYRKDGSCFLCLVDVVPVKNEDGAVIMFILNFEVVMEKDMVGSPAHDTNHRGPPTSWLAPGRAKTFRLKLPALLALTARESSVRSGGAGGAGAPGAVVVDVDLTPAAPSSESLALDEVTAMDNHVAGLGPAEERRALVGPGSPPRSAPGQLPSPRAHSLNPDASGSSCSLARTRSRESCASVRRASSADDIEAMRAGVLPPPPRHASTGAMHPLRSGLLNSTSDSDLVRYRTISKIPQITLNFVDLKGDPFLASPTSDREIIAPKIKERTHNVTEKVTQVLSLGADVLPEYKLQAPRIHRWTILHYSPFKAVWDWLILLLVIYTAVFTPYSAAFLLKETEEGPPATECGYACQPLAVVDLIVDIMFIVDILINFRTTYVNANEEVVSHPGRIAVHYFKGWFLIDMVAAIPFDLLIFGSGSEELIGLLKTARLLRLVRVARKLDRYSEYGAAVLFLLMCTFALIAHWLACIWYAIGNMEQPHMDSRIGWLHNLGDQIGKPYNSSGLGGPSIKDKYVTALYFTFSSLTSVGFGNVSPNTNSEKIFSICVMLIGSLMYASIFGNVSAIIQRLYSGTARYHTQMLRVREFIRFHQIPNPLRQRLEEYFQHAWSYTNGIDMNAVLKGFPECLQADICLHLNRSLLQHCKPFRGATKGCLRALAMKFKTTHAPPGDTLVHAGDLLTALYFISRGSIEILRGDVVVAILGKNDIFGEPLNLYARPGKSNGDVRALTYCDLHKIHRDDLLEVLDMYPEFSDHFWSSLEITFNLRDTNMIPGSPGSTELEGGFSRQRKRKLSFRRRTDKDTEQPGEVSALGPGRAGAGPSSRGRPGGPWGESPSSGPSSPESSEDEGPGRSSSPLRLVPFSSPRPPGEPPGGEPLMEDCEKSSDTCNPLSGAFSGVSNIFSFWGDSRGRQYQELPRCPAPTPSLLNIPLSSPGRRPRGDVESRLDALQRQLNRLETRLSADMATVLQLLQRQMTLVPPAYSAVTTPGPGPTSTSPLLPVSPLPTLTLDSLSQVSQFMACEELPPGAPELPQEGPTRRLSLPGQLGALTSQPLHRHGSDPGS
How it was run: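 Thallium flux as potassium surrogate: FluxOR II dye loaded 1 h at room temperature into hERG-expressing U2OS cells, then stimulus buffer added after 10 min. Kinetic 480 nm excitation/540 nm emission read, 2 min.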

[12] = Caspase-3/7 induction in CHO-K1 cells by small molecules, qHTS assay (AID 1346980); further: nearly all actives have a fitted effect of over 15% in size
How it was run: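 Wild-type CHO-K1 cells exposed to compounds for 17hr at 37 C, 5% CO2. Caspase-3/7 activity then measured by Caspase-Glo 3/7 luminescence after 30min at room temperature.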

[13] = molecular target: Cytochrome P450 3A4 (Homo sapiens) (UniProt P08684); experiment: Cytochrome P450 Family 3 Subfamily A Member 4 (CYP3A4) small molecule antagonists: luciferase reporter qHTS assay (AID 1671201); further: nearly all actives have a fitted effect of over 50% in size; further: potency means the concentration at half of the fitted maximal effect
Sequence of Cytochrome P450 3A4 (Homo sapiens) (P08684 whole entry, looked up): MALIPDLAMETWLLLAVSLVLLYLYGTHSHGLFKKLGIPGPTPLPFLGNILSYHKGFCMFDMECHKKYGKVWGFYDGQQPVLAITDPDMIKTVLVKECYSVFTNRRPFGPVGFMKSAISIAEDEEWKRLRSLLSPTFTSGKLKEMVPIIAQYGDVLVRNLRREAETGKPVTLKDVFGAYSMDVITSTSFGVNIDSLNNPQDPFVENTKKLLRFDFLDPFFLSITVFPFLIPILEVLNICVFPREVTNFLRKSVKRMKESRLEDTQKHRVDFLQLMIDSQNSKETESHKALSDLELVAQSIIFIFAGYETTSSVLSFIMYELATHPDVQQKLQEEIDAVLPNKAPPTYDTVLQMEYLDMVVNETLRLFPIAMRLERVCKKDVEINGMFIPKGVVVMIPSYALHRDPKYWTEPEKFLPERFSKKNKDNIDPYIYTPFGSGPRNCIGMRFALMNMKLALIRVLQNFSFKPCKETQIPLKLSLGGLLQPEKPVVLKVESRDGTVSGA
How it was run: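 Recombinant human CYP3A4 converts a proluciferin substrate to luciferin over 1 h at room temperature after NADPH regeneration solution is added (compound preincubated 10 min); detection reagent stops reaction, luminescence read 20 min later as relative units.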

[14] = molecular target: Cytochrome P450 2D6 (Homo sapiens) (UniProt P10635); experiment: Cytochrome P450 Family 2 Subfamily D Member 6 (CYP2D6) small molecule antagonists: luciferase reporter qHTS assay (AID 1671196); further: nearly all actives have a fitted effect of over 50% in size; further: potency means the concentration at half of the fitted maximal effect
Sequence of Cytochrome P450 2D6 (Homo sapiens) (P10635 whole entry, looked up): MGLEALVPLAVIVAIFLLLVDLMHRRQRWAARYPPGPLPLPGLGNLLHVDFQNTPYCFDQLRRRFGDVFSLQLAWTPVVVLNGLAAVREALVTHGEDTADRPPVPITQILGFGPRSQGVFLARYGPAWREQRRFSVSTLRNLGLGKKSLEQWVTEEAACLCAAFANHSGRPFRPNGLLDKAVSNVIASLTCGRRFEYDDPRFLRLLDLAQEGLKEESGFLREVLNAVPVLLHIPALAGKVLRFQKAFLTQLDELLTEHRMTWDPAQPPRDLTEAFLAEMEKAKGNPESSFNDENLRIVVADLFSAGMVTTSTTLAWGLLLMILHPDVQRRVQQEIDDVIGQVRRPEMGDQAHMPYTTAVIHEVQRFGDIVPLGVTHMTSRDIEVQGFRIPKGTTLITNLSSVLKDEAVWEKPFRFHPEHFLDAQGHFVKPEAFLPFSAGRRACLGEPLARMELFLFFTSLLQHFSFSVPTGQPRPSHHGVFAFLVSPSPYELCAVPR
How it was run: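 CYP2D6 enzyme–substrate mix was held with compound for 10 min at room temperature, then NADPH regeneration solution was added and the reaction ran 1 h at room temperature. Luciferin product was detected by luminescence after 20 min with detection reagent.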

[15] = Caspase-3/7 induction in HepG2 cells by small molecules, qHTS cell viability counter screen (AID 1346981); further: nearly all actives have a fitted effect of over 30% in size; further: potency means the concentration at half of the fitted maximal effect
How it was run: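 Wild-type HepG2 cells (2,000/well) were allowed to settle for 5 hr at 37 C, 5% CO2, then dosed with compounds in DMSO by pin transfer. After 16 hr at 37 C, CellTiter-Fluor was added and fluorescence read 1 hr later.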

[16] = molecular target: Nuclear receptor subfamily 1 group I member 2 (Rattus norvegicus) (UniProt Q9R1A7); experiment: Rat pregnane X receptor (rPXR) activation by small molecules, qHTS assay (AID 1346983); settings: rPXR luciferase reporter cells, One-Glo luminescence, 24 h; max activation: active compounds read high; further: nearly all actives have a fitted effect of over 20% in size
How it was run: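 Cell-based rPXR activation assay: rPXR cells, 2,000 per well, rested 5hr at 37 C, then exposed to compounds in DMSO for 24 hr at 37 C. Luciferase activity read by One-Glo luminescence after 30 min at room temperature.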

[17] = molecular target: Nuclear receptor subfamily 1 group I member 2 (Homo sapiens) (UniProt O75469); experiment: CYP3A4 induction through human pregnane X receptor (PXR) by small molecules, qHTS assay (AID 1346984); further: nearly all actives have a fitted effect of over 40% in size
How it was run: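 DPX-2 cells (HepG2 co-transfected with PXR and CYP3A4 promoter-luciferase) treated with compounds 24 h at 37C; luciferin-IPA CYP3A4 substrate 3uM final added for 3 h, then One-Glo; luminescence read. qHTS format.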

[18] = molecular target: Nuclear receptor subfamily 1 group I member 2 (Homo sapiens) (UniProt O75469); experiment: Human pregnane X receptor (PXR) activation by small molecules, qHTS assay (AID 1346985); further: nearly all actives have a fitted effect of over 40% in size
How it was run: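 DPX-2 cells (HepG2 co-transfected with a PXR response element and a CYP3A4-promoter luciferase construct) were seeded at 2,000 per well, rested 5 hr at 37C, then exposed to DMSO-dissolved compounds for 24 hr. Activation was read as luciferase luminescence.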

Row | SMILES | Potency [1] | Potency [2] | Potency [3] | Potency [4] | Potency [5] | Potency [6] | Potency [7] | Potency [8] | Potency [9] | Potency [10] | Potency [11] | Potency [12] | Potency [13] | Potency [14] | Potency [15] | max activation [16] [%] | Potency [17] | Potency [18]
1 | CCN(CC)C(=S)[S-].CCN(CC)C(=S)[S-].[Zn+2] | 1.08 µM (active) | 2.41 µM (active) | 4.29 µM (active) | inactive | inactive | inactive | inactive | 49.8 µM (active) | 15.8 µM (active) | inactive | 8.63 µM (active) |  |  |  |  |  |  | 
2 | C[C@@H](Oc1ccc(Cl)cc1Cl)C(=O)O | inactive |  | inactive | inactive | inactive | inactive | inactive | inactive | inactive |  | inactive | inactive | inactive |  |  |  |  | 
3 | BrCBr | inactive | inactive | inactive | inactive | inactive | inactive | inactive | inactive |  | inactive | inactive |  | inactive | inactive |  |  |  | 
4 | CC(C)CCCCCCCOP(=O)(Oc1ccccc1)Oc1ccccc1 | inactive |  | 6.89 µM (active) | inactive | inactive |  | inactive | 6.36 µM (active) |  | 28.4 µM (active) |  | inactive |  |  | inactive |  |  | 
5 | CCSC(C)CC1CC(=O)C(/C(CC)=N/OC/C=C/Cl)=C(O)C1 (stereo not given) | inactive | inactive | inactive | 30.9 µM (active) | inactive |  | inactive | 9.77 µM (active) | 13.8 µM (active) |  | inactive |  | 8.71 µM (active) |  |  |  |  | 
6 | CC1(C)CC/C(=C/c2ccc(Cl)cc2)C1(O)Cn1cncn1 (stereo not given) | inactive |  | 12.1 µM (active) | inactive | inactive | inactive | inactive | 0.223 µM (active) | 1.12 µM (active) | 35.4 µM (active) | inactive | inactive |  | 12.6 µM (active) | inactive |  |  | 
7 | COC(=O)N(C(=O)N1COC2(C(=O)OC)Cc3cc(Cl)ccc3C2=N1)c1ccc(OC(F)(F)F)cc1 (stereo not given) | inactive |  | 10.6 µM (active) |  | inactive | inactive | inactive | 0.195 µM (active) | 4.9 µM (active) | inactive | inactive | inactive | 5.49 µM (active) | inactive | inactive |  |  | 
8 | SCc1ccco1 | inactive |  | inactive | inactive | inactive | inactive | inactive | 39.9 µM (active) | 35.6 µM (active) | 35.6 µM (active) | inactive | inactive |  |  | inactive |  |  | 
9 | c1ccc(Nc2ccc3ccccc3c2)cc1 | inactive | 54.5 µM (active) | 30.5 µM (active) and 21.7 µM (active) | inactive | inactive | inactive | inactive | 7.06 µM (active) and 5.64 µM (active) | 35.4 µM (active) and 31.7 µM (active) | 3.54 µM (active) and 3.56 µM (active) | inactive |  | 22.3 µM (active) and 35.6 µM (active) |  |  |  |  | 
10 | CC(Cc1ccc(C(C)(C)C)cc1)CN1C[C@@H](C)O[C@@H](C)C1 (stereo not given in full) | inactive |  | 30.6 µM (active) | inactive |  | inactive | inactive | 31.7 µM (active) | 35.6 µM (active) |  | 12.3 µM (active) | inactive | 22.4 µM (active) | 8.94 µM (active) | inactive |  |  | 
11 | O=[N+]([O-])c1ccc(Oc2ccc(C(F)(F)F)cc2[N+](=O)[O-])cc1 | inactive |  | 17.2 µM (active) | inactive | inactive | inactive | inactive | 0.894 µM (active) | 25.2 µM (active) | 31.7 µM (active) | 6.16 µM (active) | inactive |  | 22.4 µM (active) | inactive |  |  | 
12 | C[C@H]1CC[C@@H]2[C@@H](C)[C@H]3[C@H](C[C@H]4[C@@H]5CC=C6CC(O[C@@H]7O[C@H](CO)[C@H](O)[C@H](O[C@@H]8O[C@H](CO)[C@@H](O)[C@H](O)[C@H]8O)[C@H]7O[C@H]7O[C@@H](C)[C@H](O)[C@@H](O)[C@H]7O)CC[C@]6(C)[C@H]5CC[C@]34C)N2C1 (stereo not given in full) | inactive |  |  |  |  | 2.92 µM (active) | inactive | inactive | inactive |  | inactive | inactive | inactive |  | 31.6 µM (active) | -11.8 | inactive | inactive
13 | CCOP(=O)(NC(C)C)Oc1ccc(SC)c(C)c1 (stereo not given) | inactive |  | 7.7 µM (active) |  | 84.4 µM (active) | 15.9 µM (active) | 71 µM (active) | 1.59 µM (active) | 11.9 µM (active) | 2.75 µM (active) | inactive | inactive |  | 5.02 µM (active) |  |  |  | 
14 | COC(=O)N(C(=O)N1CO[C@@]2(C(=O)OC)Cc3cc(Cl)ccc3C2=N1)c1ccc(OC(F)(F)F)cc1 | inactive |  | 1.67 µM (active) | inactive | inactive | inactive | inactive | 0.154 µM (active) | 2.73 µM (active) |  | inactive | inactive | 2.44 µM (active) |  | inactive |  |  | 
15 | Cc1cc(SCc2sc(-c3ccc(C(F)(F)F)c(F)c3)nc2C)ccc1OCC(=O)O | inactive |  | 24.3 µM (active) | inactive |  | inactive | inactive | inactive | 35.6 µM (active) |  | inactive | inactive | inactive | inactive |  |  |  | 
16 | C=CC(=O)OCCCCOC(=O)C=C | inactive | 24.3 µM (active) | inactive | inactive | inactive | inactive | inactive |  |  | 35.6 µM (active) | inactive |  | inactive | inactive |  |  |  | 
